High-throughput results as filed in PubChem.
NLRP3 yeast inh: blocks the NALP3 inflammasome reconstituted in yeast; 330,000 compounds, 0.39% hits; AID 2825; inhibition, % at 10 µM; Yeast reconstituted NLRP3/ASC/caspase-1, beta-gal luminescence, 24 h;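 active = inhibition of 50% or more; inactive = inhibition below 50%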
SKKanGAS inh: blocks kanamycin growth of S. pyogenes SKKanGAS strain | BacTiter-Glo, 6 h | inhibition, % at 7.5 µM | 300,000 compounds, 1.3% hits | AID 1662;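 active = mean replicate score, as percent of positive control median, at least 50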;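 note: strain carries kanamycin resistance gene driven by streptokinase promoter and grows in 40 µg/ml kanamycin; loss of luminescence reflects streptokinase promoter inhibition or plain growth inhibition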
tim10-1 inh: inhibits growth of tim10-1 mutant yeast. S. cerevisiae tim10-1 ts strain growth, BacTiter-Glo, 24 h. inhibition, % at 20 µM. 330,000 compounds, 2.2% hits. AID 463190;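 active = inhibition of at least 40%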;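 note: mutant grown at 25 °C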
TIM10 inh: growth inhibitors of TIM10 yeast strain. AID 463195. S. cerevisiae TIM10 strain growth, BacTiter-Glo luminescence, 24 h. 330,000 compounds, 1.4% hits. inhibition, % at 10 µM;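 active = inhibition of 40% or more at the single tested concentration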;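 note: wild-type TIM10 isogenic control strain grown at permissive 25 °C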
tim23-1 inh: inhibits growth of tim23-1 mutant yeast; 330,000 compounds, 1.3% hits; S. cerevisiae tim23-1 growth, BacTiter-Glo luminescence, 24 h; inhibition, % at 20 µM;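 active = growth inhibition of the mutant yeast at or above 50%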;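 note: temperature-sensitive mutant grown at 25 °C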
PfHsp90 set2: inhibits growth of yeast expressing Plasmodium falciparum Hsp90; S. cerevisiae expressing PfHsp90, BacTiter-Glo ATP, 48 h; yeast lacking PDR1 and PDR3 efflux regulators; inhibition, % at 9.4 µM; 310,000 compounds, 0.32% hits;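 active = every replicate shows inhibition above about 80%, whatever the replicate mean, limit read from the data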
A number is an active result; i = inactive; nt = no result given; ! = a repeat was not active. Compounds with a hit are over-represented: about 4.6% of the library has one in this group of screens.

SMILES	NLRP3 yeast inh	SKKanGAS inh	tim10-1 inh	TIM10 inh	tim23-1 inh	PfHsp90 set2
CCOC(=O)c1ccc(-c2ccc3c(=O)c4ccccc4n(C)c3c2)cc1F	i	65	i	i	i	i
Clc1ccc(COn2c(-c3ccc(Cl)cc3)nc3ccccc32)cc1	i	52	i	i	i	nt
COc1ccc(-c2ccnc3c(C(=O)O)cnn23)cc1	i	i	i	i	i	i
C=CCN=C1CCCc2c1[nH]c1ccc(C)cc21	i	i	i	i	i	i
CCOC(=O)/C(=C\c1ccccc1)NC(=O)c1ccccc1	i	i	i	i	i	i
CN1Cc2cc(C(=O)c3cc(Cl)cc(CSc4ncccn4)c3O)cnc2NC1=O	i	50	i	i	i	nt
COc1ccc(/C=C2\Sc3ccc(C(=O)NCc4cccnc4)cc3N(C)C2=O)cc1OC	i	65.6	i	i	i	i
COC(=O)c1cc(NC(=O)c2cc(-c3ccc(Cl)cc3)oc2C(F)(F)F)ccc1N1CCOCC1	i	59	i	i	i	i
CCOC(=O)c1c(N)sc2c1CCN(CCc1ccccc1)C2	i	i	i	i	i	i
O=C(Nc1ccc2c(c1)CCC2)c1cc(S(=O)(=O)Nc2ccc(F)cc2)c(Cl)cc1Cl	i	103	i	i	i	i
OCc1ccnc2oc3ccccc3c12	i	i	i	i	i	i
S=c1[nH]nc(-c2cc(-c3ccccc3)n[nH]2)n1/N=C/c1ccc(Br)s1	i	60	i	i	i	i
CC(C)C[C@H](NC(=O)c1[nH]cnc1C(=O)Nc1ccccc1)C(=O)OC(C)(C)C	i	63	i	i	i	i
COc1ccc(NC(=O)c2c(NC(=O)CNCc3ccco3)sc3c2CCC3)cc1	i	i	i	i	i	i
CCCCCCCCCCCCCCCC(O)C[N+](C)(C)CCO (centres undefined)	nt	nt	nt	nt	nt	111.2
Cc1cccc2sc(NC(=O)C3CC3)nc12	i	i	i	i	i	i
COc1ccc(Cn2c(-c3ccco3)nc3c(c(=O)c4ccccc4n3C)c2=O)cc1	i	i	i	i	i	i
Cc1cc(N2C(=O)C(O)=C(C(=O)c3cc4ccccc4o3)C2c2ccc(Cl)cc2)no1 (centres undefined)	i	i	i	i	i	i
Cc1ccc(NC(=S)c2nc3ccccc3[nH]2)cc1	i	93.1	i	i	i	i
CCCCNC(=S)N/N=C/c1cccc(OCC)c1O	i	i	i	i	i	i
CSC1=N/C(=C\c2ccc(Br)o2)C(=O)S1	i	i	i	i	i	i
CCOP(=O)(OCC)c1nc(-c2cccc3ccccc23)oc1NCc1ccc(OC)cc1	i	57	i	i	i	i
O=C(COc1ccccc1)Nc1nnc(-c2ccccc2Cl)o1	i	53	i	i	i	i
Cc1nn(Cc2ccc(Cl)cc2Cl)c(C)c1NC(=O)c1ccc(COc2cc(Cl)ccc2Cl)o1	i	i	i	i	i	i
CN(C)c1ccnc(Nc2ccccc2)c1C#N	i	i	i	i	i	i
SMILES	NLRP3 yeast inh	SKKanGAS inh	tim10-1 inh	TIM10 inh	tim23-1 inh	PfHsp90 set2
Cc1ccccc1C(=O)NC(CC(C)C)C(=O)OCC(=O)c1c(N)n(C)c(=O)n(C)c1=O (centres undefined)	i	i	i	i	i	i
O=C(Cn1nnc(-c2cc(C(F)(F)F)cc(C(F)(F)F)c2)n1)NNC(=S)Nc1ccc(Cl)cc1	i	77.9	i	i	i	i
COc1ccccc1-c1cccc([C@@H]2C[C@H]3[C@H](CON3C)CN2S(=O)(=O)c2ccccc2C)c1	nt	nt	nt	nt	nt	i
Cc1cc(C)n(-c2nc(Nc3ccccc3C)nc(-n3nc(C)cc3C)n2)n1	i	98	i	i	i	nt
C=C1CCC2C(C)(C)[C@@H](O)CC[C@@]2(C)[C@@H]1COc1ccc2ccc(=O)oc2c1 (some centres undefined)	i	52	i	i	i	i
CCOc1cc(N2CCOCC2)c(OCC)cc1NC(=O)CN1CCSC1=O	i	nt	i	i	i	nt
O=C1C(Nc2ccccc2)=C/C(=N/S(=O)(=O)c2cccs2)c2ccccc21	nt	97	nt	nt	nt	i
COc1ccc(Sc2nnc(Cc3ccccc3)c3ccccc23)cc1	i	i	i	i	i	i
CCN(CC)c1ccc(/C=N/NC(=O)c2c(-c3ccccc3)noc2C)cc1	i	i	i	i	i	i
O=C(Cc1cccc(NC(=O)C2CCCN(C(=O)C3CCCCC3)C2)c1)Nc1ccc(C(=O)N2CCCCC2)cc1 (centres undefined)	nt	nt	nt	nt	nt	i
CCn1c(NC(=O)/C=C/c2ccc(F)cc2)nc2ccccc21	i	62	i	i	i	i
CCCC1=NN(c2ccc([N+](=O)[O-])cc2)C(=O)/C1=C/N(C)C	i	i	i	i	i	i
CC(=O)Nc1cccc(N2C(=O)CC(N3CCC(C(=O)N4CCCCC4)CC3)C2=O)c1 (centres undefined)	i	i	i	i	i	i
O=C(CC1C[C@H](C(=O)N2CCCCC2)[C@@]2(CCc3ccccc3)c3[nH]c4ccccc4c3CCN2C1=O)NCCCn1ccnc1 (some centres undefined)	i	nt	i	i	i	i
CCC(C)[C@@H](NC(=O)OC(C)(C)C)c1nnc(S(=O)(=O)Cc2cccc(C)c2)o1 (some centres undefined)	nt	i	nt	nt	nt	121
CCCCCCCCCCOC(=O)Cn1c(COc2ccc(OC)cc2)[n+](C)c2ccccc21	i	i	i	i	i	108.0!
CC(C)(C)c1ccc(C(=O)N2CCN(C(=O)c3ccco3)CC2)cc1	i	50	i	i	i	i
Cc1cc(O)c(NC(=S)NC(=O)c2ccc(-c3ccc(Cl)cc3)o2)cc1C	i	92	i	i	i	nt
COc1ccc(Cl)cc1C(=O)NNC(=S)NC(=O)c1ccc(F)c(F)c1	i	98.9	i	i	i	i
O=C(NCC1CCCO1)c1cc(S(=O)(=O)Nc2ccc(Br)cc2)ccc1Cl (centres undefined)	i	i	i	i	i	i
CC1(C)CC(=O)C(N=Nc2ccc(-c3ccccc3)cc2)=C(O)C1	i	i	i	i	i	i
C[C@@H](NC(=O)c1nc[nH]c1C(=O)N[C@@H](Cc1ccccc1)C(=O)OC(C)(C)C)c1ccccc1	i	84	i	i	i	i
C=C1c2cccc(O)c2C(O)=C2C(=O)[C@]3(O)C(O)=C(C(N)=O)C(=O)[C@@H](N(C)C)[C@@H]3[C@@H](O)[C@H]12	i	106	i	i	i	i
Cc1ccc(C(=O)OCC(=O)N(CC(C)C)c2c(N)n(Cc3ccccc3)c(=O)[nH]c2=O)s1	i	i	i	i	i	i
O=C(NC(=S)Nc1ccccc1Cl)c1ccco1	i	i	i	i	i	i
N=C1S/C(=C\c2ccccc2F)C(=O)N1c1ccc(F)cc1	i	i	i	i	i	nt
CCN(CC)c1ccc(/C=N/NC(=S)NC)c(O)c1	i	i	i	i	i	i
COc1cc(NS(=O)(=O)c2ccc(C)cc2)c2ncccc2c1	i	82	i	i	i	nt
